High-throughput results from PubChem BioAssay.
HepG2 tox – qHTS for Inhibitors of TGF-b: Cytotox Counterscreen | HepG2 CAGA-GFP viability, ATP luminescence, 18 h | Potency, µM (top dose mostly 46.1 µM), most hits filed as cytotoxic | actives 0.76% (n = 410,000) | AID 588856, 2011
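HepG2 CAGA-GFP cells (1000/well, DMEM with 1% FBS) received compound, then TGF-beta at 500 pg/mL final, and were incubated 18 hours at 37 degrees C. Viability was read by CellTiter-Glo luminescence. Media-only wells were set as complete cell-killing and DMSO as no toxicity.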
D3 antag – qHTS of D3 Dopamine Receptor Antagonist: qHTS; D(3) dopamine receptor (Homo sapiens), P35462; max response, negative = inhibition, %; actives 2.5% (n = 360,000); D3R cells, DiscoveRx beta-arrestin luminescence, antagonist mode; stronger effect = lower value; in the data active means max response below about -50%; inconclusive means no clear call, values can overlap the other calls
Target sequence (P35462 whole entry, looked up): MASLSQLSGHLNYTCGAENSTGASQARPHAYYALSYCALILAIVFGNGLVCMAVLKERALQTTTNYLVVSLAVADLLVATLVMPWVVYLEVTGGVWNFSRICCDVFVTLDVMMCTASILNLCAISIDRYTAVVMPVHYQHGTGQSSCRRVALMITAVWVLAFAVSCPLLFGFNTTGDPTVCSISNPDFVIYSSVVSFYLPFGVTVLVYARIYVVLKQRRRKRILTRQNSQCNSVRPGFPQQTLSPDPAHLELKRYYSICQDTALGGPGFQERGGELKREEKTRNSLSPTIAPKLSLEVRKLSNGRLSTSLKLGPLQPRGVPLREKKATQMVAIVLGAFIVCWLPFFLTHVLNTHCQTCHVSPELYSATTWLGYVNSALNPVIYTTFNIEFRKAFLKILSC
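Cells expressing the human receptor were seeded at 1500 cells/well, incubated overnight at 37 degrees C in 5% CO2, then exposed to library compounds with dopamine controls for 90 minutes at 37 degrees C before luminescent detection.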
S2 tox – Viability Counterscreen for Primary qHTS for Inhibitors of ATXN expression; AID 651635, 2014; S2 cells (HEK-293 line with an ATXN2-luciferase reporter) viability, CellTiter-Fluor protease fluorescence, 24 h; Potency, µM (series often up to 56.7 µM), most hits filed as cytotoxic; actives 0.49% (n = 400,000); further: nearly all actives have a fitted effect of over 40% in size
D3 ag – qHTS of D3 Dopamine Receptor Agonist: qHTS | max activation, % | D3R DiscoveRx beta-arrestin cells, luminescence, 90 min | actives 0.58% (n = 410,000) | D(3) dopamine receptor (Homo sapiens), P35462 | AID 652048, 2013; in the data active means max activation above about 30%
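Agonist-mode cell screen: cells plated at 1500/well and incubated overnight at 37 °C, then exposed to library compounds for 90 min at 37 °C. Detection reagent was added for 30–60 min at room temperature, and luminescence was read.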
ATXN2 expr inh – Primary qHTS for Inhibitors of ATXN expression. HEK-293 ATXN2-luciferase reporter, luminescence, 24 h. Potency, µM (titrated, usually from 57 µM), actives largely listed as inhibitors. actives 0.72% (n = 360,000); further: nearly all actives have a fitted effect of over 55% in size
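qHTS (up to 57 uM final) was run with 24 h compound exposure of reporter cells at 37 °C. Each well was multiplexed: SteadyGlo luminescence measured ATXN2-luciferase expression after a fluorogenic Gly-Phe-AFC viability readout (25 uM final).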
TGFb inhibitor – qHTS for Inhibitors of TGF-b; HepG2 CAGA-GFP TGF-b/SMAD3 reporter, GFP fluorescence, 18 h; TGF-beta stimulated, 500 pg/mL final; Potency, µM (titrated, usually from 46.1 µM), hits mostly inhibitors; actives 1.2% (n = 410,000); AID 588855, 2011; further: nearly all actives have a fitted effect of over 65% in size
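Cell-based qHTS in HEPG2 carrying a CAGA-GFP Smad reporter; compounds added before 500 pg/mL final TGF-beta, 18 h incubation at 37 degrees C, GFP fluorescence quantified per cell by imaging cytometry.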
A number is an active result; [ ] = dose if it differs, or a comment. An excerpt weighted towards active compounds, which were near 4.7% of everything screened. Unless noted, the call rests on the fitted dose curve; in most records, active means well fitted curve in the direction sought with a large enough effect; inconclusive means small, poorly fitted or top-dose-only effect, or another doubt; inactive means no such curve, though single readings can be large; an effect the other way counts as inactive or inconclusive.

Screening CC(C)(CO)NC12CC3CC(CC(C3)C1)C2 returned HepG2 tox inactive, D3 antag inactive, S2 tox inactive, D3 ag inactive, ATXN2 expr inh inactive[11.3 µM] and TGFb inhibitor inactive.
For Cc1ccc(C(=O)c2c3ccccc3[n+]([O-])n2[C@@H](C)C(N)=O)cc1 the results were HepG2 tox inactive, D3 antag -64.4, S2 tox inconclusive, D3 ag inactive, ATXN2 expr inh inactive and TGFb inhibitor inactive.
`CCC(COC)NC(=O)c1cnn(-c2ncc3c(n2)-c2ccccc2CC3)c1C` (stereo unspecified) gave S2 tox inactive.
CCc1cc(C(=O)NNC(=O)CCl)sc1C was read as HepG2 tox inactive, D3 antag inactive, S2 tox 28µM, D3 ag inactive and TGFb inhibitor inactive.
Screening Cc1cc(OC(C)C(=O)NNC(=O)Nc2ccc(F)cc2F)cc(C)c1Cl (stereo unspecified) returned HepG2 tox inactive, D3 antag inactive, S2 tox inactive, D3 ag inactive, ATXN2 expr inh inactive and TGFb inhibitor 16µM.
For CNc1c(Cl)cc(C=O)cc1Cl the results were HepG2 tox inactive and TGFb inhibitor inactive.
For O=C(COc1ccc(Cl)cc1Cl)Nc1ccccn1 the results were HepG2 tox inactive, D3 antag inactive, S2 tox inactive, D3 ag inactive, ATXN2 expr inh 2.8µM and TGFb inhibitor inactive.
`CCOC(=O)C1=C(C)NC2=C(C(=O)C(C(=O)OCC)C(c3ccco3)C2)C1c1ccccc1C` (stereo unspecified) gave HepG2 tox inactive and TGFb inhibitor inactive.
Screening Cc1cccc(OCCNc2cc(N3CCOCC3)ccc2[N+](=O)[O-])c1 returned HepG2 tox inactive, D3 antag inactive, S2 tox inactive, D3 ag inactive, ATXN2 expr inh inactive and TGFb inhibitor inactive.
Cc1nn(Cc2c(F)c(F)c(F)c(F)c2F)c(C)c1NC(=O)c1ccc(COc2ccc(Cl)cc2Cl)o1 was read as HepG2 tox inactive, D3 antag inactive, S2 tox inactive, D3 ag inactive, ATXN2 expr inh 20µM and TGFb inhibitor inconclusive.
CCOC(=O)c1ccccc1NC(=O)c1cc2c(=O)oc3ccc(C)cc3c2s1 was read as HepG2 tox inactive, S2 tox inactive, D3 ag inactive, ATXN2 expr inh inactive and TGFb inhibitor inactive.
Screening Cc1csc(NC(=O)c2sc3nc(-c4cccs4)ccc3c2N)n1 returned HepG2 tox inactive, D3 antag inactive, D3 ag 39.4, ATXN2 expr inh inactive and TGFb inhibitor inactive.
For COc1ccc(C(CNC(=O)c2ccc(-c3ccccc3Cl)o2)N2CCCC2)cc1 (stereo unspecified) the results were HepG2 tox 11µM, D3 antag -121, D3 ag inactive and TGFb inhibitor inconclusive.
For COc1ccc(CNCCCSc2ncccn2)c(OC)c1 the results were HepG2 tox inactive, D3 antag inactive, S2 tox inactive, D3 ag inactive and TGFb inhibitor inactive.
`CCC(C(=O)Nc1ccccc1C(=O)OC)n1c(C)c2cnn(-c3ccccc3)c(=O)c2c1C` (stereo unspecified) gave HepG2 tox inactive, S2 tox inactive, D3 ag inactive, ATXN2 expr inh inactive and TGFb inhibitor inactive.
`Cc1ccccc1C(=O)c1ccc(Nc2ccc(Br)cc2N)cc1Cl` gave ATXN2 expr inh inactive.
CCC(CC)NC(=O)COC(=O)CCC(=O)c1ccc(Cl)cc1 was read as HepG2 tox inactive, D3 antag inactive, S2 tox inactive, D3 ag 41, ATXN2 expr inh inactive and TGFb inhibitor inactive.
For CCn1c(C(=O)NCCCN2CCc3ccccc3C2)cc2sccc21 the results were HepG2 tox inactive, D3 antag -73, S2 tox inconclusive, D3 ag inactive, ATXN2 expr inh inactive and TGFb inhibitor inactive.
For Cn1c(=O)[nH]c(=O)c2[nH]c(N(Cc3ccccc3)Cc3ccccc3)nc21 the results were HepG2 tox 13µM, D3 antag inactive, S2 tox inconclusive, D3 ag inactive, ATXN2 expr inh inconclusive and TGFb inhibitor 11µM.
For COc1ccc(OCC(CO)N2CCN(c3ccccc3)CC2)cc1 (stereo unspecified) the results were HepG2 tox inactive, D3 antag inconclusive, S2 tox inactive, D3 ag 37, ATXN2 expr inh inactive and TGFb inhibitor inactive.
`Cc1cc(C)c2nc(N3C(=O)C(O)=C(C(=O)c4ccco4)C3c3ccco3)sc2c1` (stereo unspecified) gave HepG2 tox inactive, D3 antag inactive, S2 tox inactive, D3 ag 31, ATXN2 expr inh inactive and TGFb inhibitor inactive.
CN(C)c1nc2cc(Cl)ccc2cc1CN(Cc1ccc2c(c1)OCO2)C(=O)c1ccoc1 was read as S2 tox inactive.
For CCn1c(=O)c2cc(C(=O)N3CCN(c4cccc(Cl)c4)CC3)sc2c2ccccc21 the results were HepG2 tox inactive, S2 tox inactive, D3 ag inactive, ATXN2 expr inh inactive and TGFb inhibitor inconclusive.
Screening CCOC(=O)N1CCN(/[N+]([O-])=N/OCOC)CC1 returned HepG2 tox inactive and TGFb inhibitor inactive.
For COc1ccc(NC(=S)NNc2ccc([N+](=O)[O-])cc2S(=O)(=O)Nc2ccc(C)cc2C)cc1 the results were HepG2 tox inactive, D3 antag inactive, S2 tox inconclusive, D3 ag inactive, ATXN2 expr inh inactive and TGFb inhibitor inconclusive.
Screening Cc1ccc(C)c(OCC(=O)NNC(=O)CCN2CCN(c3ccccc3)CC2)c1 returned HepG2 tox inactive, D3 antag -71, S2 tox inactive, D3 ag inactive, ATXN2 expr inh inactive and TGFb inhibitor inactive.
`COc1ccc2sc(N(CCN(C)C)C(=O)/C=C/c3cccs3)nc2c1` gave HepG2 tox 20µM, D3 antag -86.0, S2 tox inconclusive, D3 ag inactive and TGFb inhibitor inconclusive.
O=S(=O)(Nc1ccc2c(c1)nc1n2CCN(Cc2ccccc2)C1)c1ccc(Cl)cc1 was read as HepG2 tox inactive, D3 antag -58.2, D3 ag inactive and TGFb inhibitor inactive.
`CCn1c(COc2ccccc2C)nnc1SCC(=O)Nc1ccc2c(c1)OCCO2` gave HepG2 tox inactive, D3 antag inactive, S2 tox inactive, D3 ag inactive, ATXN2 expr inh inactive and TGFb inhibitor inactive.
